PrPC surface inh: inhibitors of human cell surface prion protein PrPC. inhibition, % at 13.8 µM. TR-FRET read-out. 0.43% of 370,000 active. P04156. AID 720596; in the data active = inhibition above about 24%
GDH-TPI counter-1: GDH-TPI coupled enzyme inhibition counter-screen. GDH-TPI coupled enzyme counterscreen, NADH absorbance. inhibition, % at 4.8 µM. 1.2% of 360,000 active. AID 588335; in the data active = inhibition above about 30%
Yp Topo-I inh: blocks Yersinia pestis topoisomerase I activity; 0.064% of 360,000 active; AID 504884; Y. pestis Topo-I cleavage product accumulation, plate reader; activity, % at 10 µM; in the data active = activity above about 50%, passing the limit was not always enough
PrP 5UTR inh: inhibition of PrP 5' UTR reporter expression; cell-based PrP 5' UTR mRNA reporter, plate reader; 0.35% of 340,000 active; inhibition, % (concentration not given with the values); in the data active = inhibition above about 52%
Mtb hypoxia rep: Mtb hypoxia fluorescent reporter inhibition | M. tuberculosis hypoxia-regulated fluorescent reporter, fluorescence | fluorescence inhibition, % (no concentration beside the values) | 0.1% of 300,000 active; in the data active = fluorescence inhibition mostly above about 23%, no sharp cut-off; inactive = mostly below about 17%
FBA Mtb inh: inhibits M. tuberculosis FBA enzyme | inhibition, % at 1 µM | purified M. tuberculosis FBA, fluorescence read-out | 2.3% of 360,000 active | P9WQA3 | AID 588726
Target sequence (P9WQA3 whole entry, looked up): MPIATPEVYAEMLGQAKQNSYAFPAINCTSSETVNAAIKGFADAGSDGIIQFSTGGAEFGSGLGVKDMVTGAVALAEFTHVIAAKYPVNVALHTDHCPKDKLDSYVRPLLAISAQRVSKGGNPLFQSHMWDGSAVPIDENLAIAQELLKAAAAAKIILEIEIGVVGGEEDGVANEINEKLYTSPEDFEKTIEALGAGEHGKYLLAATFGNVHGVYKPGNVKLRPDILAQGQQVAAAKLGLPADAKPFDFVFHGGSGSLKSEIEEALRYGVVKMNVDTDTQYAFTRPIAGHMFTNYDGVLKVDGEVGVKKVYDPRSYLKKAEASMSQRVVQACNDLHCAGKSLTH
Mtb FBA inh conf: Mtb FBA inhibition, confirmed. purified M. tuberculosis FBA, fluorescence read-out. shares compounds with FBA Mtb inh. inhibition, % at 1 µM. 78% of 5,600 active
GDH-TPI counter-2: GDH-TPI inhibition counter-screen for FBA inhibitors; GDH-TPI coupled enzyme counterscreen, fluorescence; inhibition, % at 1 µM; shares compounds with FBA Mtb inh; 81% of 5,600 active; in the data active = inhibition above about 10%
Hits are given with their value; n = inactive; x = not tested or not shown; + = active, no number. The list is not random: actives were taken first. Their share in the collection is about 3.8%. Rule as the data show it, unless noted: active = inhibition above about 27%; inactive = the rest.

SMILES	PrPC surface inh	GDH-TPI counter-1	Yp Topo-I inh	PrP 5UTR inh	Mtb hypoxia rep	FBA Mtb inh	Mtb FBA inh conf	GDH-TPI counter-2
O=C(NC(=S)Nn1cnnc1)c1ccc(F)cc1Cl	n	n	n	n	n	n	x	x
CCOc1ccccc1NC(=O)C(=O)NN=Cc1ccc([N+](=O)[O-])cc1	x	x	x	x	n	x	x	x
CCOc1ccc(C2SCC(=O)N2c2c(C)n(C)n(-c3ccccc3)c2=O)cc1 (stereo unspecified)	n	n	n	n	n	96	n	n
Cc1cccc(CCN2C(N(C)C)=NCC2Cc2ccccc2)c1 (stereo unspecified)	x	x	x	x	n	x	x	x
Cc1ccsc1C(=O)NN=Cc1ccc2c(c1)OCO2	x	x	x	x	n	x	x	x
CCC(=O)Nc1cccc(C2=NOC3(C2)CC(C(N)=O)N(C(=O)CC)C3)c1 (stereo unspecified)	x	x	x	x	n	x	x	x
CC(N)CN1CCc2ccc(Br)cc21 (stereo unspecified)	x	x	x	x	n	x	x	x
O=C(C1=CC(c2coc3ccccc3c2=O)CC(OCCCCO)O1)N1CCN(Cc2ccc3c(c2)OCO3)CC1 (stereo unspecified)	x	x	x	x	n	x	x	x
Nc1cc2ccncc2c2ccccc12	n	n	n	n	n	102	+	+
CCOc1ccc(C(C)=NNC(=O)Cn2nc([N+](=O)[O-])cc2C)cc1	x	x	x	x	n	x	x	x
CC1CN(C(=O)c2cc3cc(Br)ccc3[nH]2)CC(C)O1 (stereo unspecified)	n	n	n	n	n	n	x	x
CC(C)C(=O)Nc1ccc2c(c1)C(=O)N(CCC(=O)O)C2=O	n	n	n	n	n	40	97	81
O=C1CC2c3c(cccc3CN1Cc1ccc(Br)cc1)CC(O)C2O (stereo unspecified)	x	x	x	x	n	x	x	x
COc1ccc(OC)c(/C=N/NC(=O)C(O)c2ccccc2)c1 (stereo unspecified)	n	n	n	n	x	101	82	62
CCCCc1cc(=O)oc2c(C)c(OCC(=O)N3CCCC3)ccc12	n	n	n	n	n	n	x	x
COc1ccc2[nH]c(-c3ccc(C)cc3)cc(=O)c2c1	x	n	n	n	n	44	+	165
O=C(/C=C/c1ccccc1)NC(=S)Nc1ccccc1	n	n	n	n	n	27	n	n
Cc1ccc(C)c(NS(=O)(=O)c2cc(C(=O)NCc3ccncc3)ccc2C)c1	n	n	n	n	n	n	x	x
COC(=O)C1=C(c2ccccc2)CC2CCC1N2C(=O)NCc1ccccc1 (stereo unspecified)	x	x	x	x	n	x	x	x
O=C(O)c1cc(Cl)c2ccccc2c1O	n	n	n	n	n	40	50	44
CNC(=O)CSc1n[nH]c(-c2cc(Cl)ccc2OC)n1	n	n	n	n	n	n	x	x
CC(C)=CCn1c2ccc(NC(=S)NC3CC3)cc2c(=O)n1C	n	n	n	x	x	31	88	74
Nc1nc(N2CCN(C(=O)c3ccco3)CC2)nc2ccccc12	n	n	n	n	n	45	n	n
CC(=O)Nc1c(-c2ccc(F)cc2)nc2ncccn12	n	x	x	x	x	x	x	x
NC(=O)CCC1NC(=O)C2CCCN2C(=O)c2cc([N+](=O)[O-])cc(F)c2NCCCC(C(N)=O)NC1=O (stereo unspecified)	x	x	x	x	n	x	x	x
SMILES	PrPC surface inh	GDH-TPI counter-1	Yp Topo-I inh	PrP 5UTR inh	Mtb hypoxia rep	FBA Mtb inh	Mtb FBA inh conf	GDH-TPI counter-2
S=C(Nc1ccccc1)Nc1nccs1	n	n	n	n	n	n	x	x
COc1ccc(NC(=O)c2ccc(S(=O)(=O)N3CC(C)CC(C)C3)cc2)cc1S(N)(=O)=O (stereo unspecified)	n	n	n	n	n	39	180	152
CCOC(=O)N1CCC(NC(=O)CSCc2nc(-c3ccc(C)cc3)oc2C)CC1	n	n	n	n	n	51	n	20
CCCc1cc(NCCCN2CCOCC2)n2c(nc3ccccc32)c1C#N	n	n	n	n	n	101	54	41
CCOC(=O)CCc1c(C)c2ccc(OCC(=O)N(CC)CC)c(C)c2oc1=O	n	n	n	n	n	75.8	n	19.8
C=CC1C[C@@]1(C)C(NP(=O)(c1ccccc1)c1ccccc1)c1ccccc1 (stereo partly specified)	x	x	x	x	n	x	x	x
Nc1ccc2c(c1)C(=O)N(CCCCCC(=O)O)C2	n	n	n	n	n	38	121	110
C=COCCCNc1ncnc2sc(-c3ccccc3)cc12	n	n	n	n	n	38	51	40
